HIV Env fusion: inhibitors of HIV Env-mediated cell fusion | AID 651610 | 360,000 compounds, 1.1% hits | HeLa-JRFL Env/CEM21 cell fusion, luciferase | inhibition, % at 12.3 µM;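 active = mean replicate inhibition score of at least 50 and every replicate individually at or above 50; inconclusive = only one of the two criteria met; inactive = mean below 50 and not all replicates reaching 50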;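 also: 0% = plate neutral controls and 100% = maraviroc near 300 nM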
F508del corr: correctors of CFTR F508del function in bronchial epithelial cells. CFBE cells, YFP halide quenching; stimulated with forskolin plus potentiator P3; % fluorescence drop versus neutral controls. activity (quench increase), % at 7.58 µM. 350,000 compounds, 0.36% hits;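 active = mean added fluorescence quench of at least 8% versus neutral control, with both replicates also reaching 8%; inconclusive = only one of the mean or replicate conditions met; inactive = mean below 8% and not both replicates reaching 8%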;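 also: cells transiently co-express mutant CFTR-F508del with the halide-sensitive YFP; corrector assay measuring rescue of mutant channel to the surface after 24 h compound exposure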
GAA850 FXN act: activators of GAA850 frataxin (FXN) promoter. HEK293 lucGAA850 FXN promoter luciferase reporter, 24 h; percent of 10 µM SAHA response. activation, % at 6 µM. 360,000 compounds, 0.56% hits. AID 540364;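 active = activation above the average of all compounds screened plus 3 SD, cutoff fixed separately per campaign, cut at about 7.5% in these data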;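 also: 0% = DMSO wells and 100% = 10 µM SAHA wells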
EWS-Fli block: EWS/Fli transcriptional activity inhibition; A673 NR0B1-luciferase reporter, viability-normalised; inhibition, % at 12.6 µM; 350,000 compounds, 0.67% hits;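 active = mean inhibition of at least 50% after viability correction, with every replicate also passing that limit; inconclusive = mean reaches 50% but only one of two replicates passes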;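 also: firefly luciferase signal divided by Alamar Blue viability fluorescence both relative to DMSO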
PAX8 reporter: lowers PAX8-driven luciferase in RMG-I cells; RMG-I TPO-luciferase reporter, SteadyGlo, 24 h; 360,000 compounds, 1.2% hits; AID 652154; inhibition, % at 12.6 µM;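 active = mean replicate inhibition at least 60% with every replicate also reaching 60%; inconclusive = only one of the two criteria is met; inactive = mean below 60% and not all replicates reaching 60%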;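 also: luciferase light reporting Pax8 driven TPO promoter activity; plate controls were median of neutral control wells for no effect and mitoxantrone controls for full effect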
GAA30 FXN cntr: counter-screen for GAA850 frataxin promoter activators: GAA30 promoter activation; HEK293 lucGAA30 FXN promoter luciferase, 24 h; DMSO = 0%, 5 µM ipriflavone = 100%; activation, % at 6 µM; 1,900 compounds, 66% hits; AID 588350; shares compounds with GAA850 FXN act;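 active = mean activation above the mean of solvent-only control wells plus 3 SD, cut at about 22% in these data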;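 also: counterscreen of GAA850 promoter hits where activity marks nonselective or luminescence artifacts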
GAA850 confirm: GAA850 FXN promoter activation confirmation | shares compounds with GAA850 FXN act | HEK293 lucGAA850 FXN promoter luciferase reporter, 24 h; 100% = activation by SAHA | activation, % at 6 µM | 1,900 compounds, 86% hits;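 active = mean activation above a set limit taken from the primary screen, cut at about 8% in these data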;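 also: 0% = DMSO wells and 100% = 10 µM SAHA wells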
* marks the source's active call; other numbers are inactive results; ? = inconclusive; . = no result shown; ! = not confirmed by another sample; [ ] = remark or other dose. The list is not random: actives were taken first. Their share in the collection is about 2.5%.

SMILES	HIV Env fusion	F508del corr	GAA850 FXN act	EWS-Fli block	PAX8 reporter	GAA30 FXN cntr	GAA850 confirm
COc1ccc(OCC(=O)NCC(c2cccs2)N2CCOCC2)cc1 (centres undefined)	14	1	3	-4	18	.	.
C[C@H](CO)N1C[C@H](C)[C@@H](CN(C)Cc2ccc(C(F)(F)F)cc2)Oc2ccc(NC(=O)CCCCCC(=O)Nc3ccccc3N)cc2CC1=O	-30[16.7 µM]	0	.	42	-11	.	.
N#Cc1nc(-c2ccccc2Cl)oc1N1CCCCC1	.	.	8.7*	.	.	56*	26*
CCNC(=O)C[C@@H]1CC[C@@H]2[C@H](COC[C@@H](O)CN2C(=O)C2CCCC2)O1	.	-1	.	-5	7	.	.
CN(/N=C/c1ccncc1)c1cnc2ccccc2n1	-110	-2	9.6*	-43	-130	105*	29*
Cc1noc(C)c1NC(=O)N(C)C[C@@H]1OCCCC[C@@H](C)Oc2ccc(NC(=O)C3CCCCC3)cc2C(=O)N([C@@H](C)CO)C[C@@H]1C	-4[16.7 µM]	-1	.	-9	2	.	.
O=C(NCCN1CCOCC1)c1cc2sccc2n1Cc1ccc(F)cc1	-29	.	8.8*	.	.	10	8.3*
COc1ccc2c3c([nH]c2c1)[C@@H](CO)N(C(=O)CC1CC1)CC31CN(Cc2cccnc2)C1	.	7	.	0	.	.	.
CCN(CC)c1ccc(/C=C2/SC(=O)N(C(C)C)C2=O)o1	-181	.	8.0*	48	54	96*	32*
C=CCSc1nc(N)c(C#N)c(-c2ccccc2)c1C#N	-28	.	11*	.	5	18	17*
CCCC#Cc1ccc2c(c1)O[C@H](CN(C)C(=O)c1ccccc1)[C@@H](C)CN([C@H](C)CO)S2(=O)=O	-40[16.7 µM]	-3	.	7	.	.	.
C/C(=N/NC(=O)c1ccncc1)c1ccc(NC(=O)c2ccc(Cl)cc2Cl)cc1	-25	-1	3	.	-165	.	.
CCCC(=O)N1CCN(c2ccc(NC(=O)c3ccc([N+](=O)[O-])o3)cc2Cl)CC1	-285	-11	7.9*	71*	104*	20	24*
CCOC(=O)c1cnc(SCCc2ccccc2)nc1N	-96	.	7	.	-262	.	.
COc1ccc2c3c(n(C)c2c1)[C@H](CO)N(C(=O)Nc1ccc(F)cc1)CC31CN(S(=O)(=O)c2cccc(F)c2)C1	.	7	.	-7	.	.	.
CO[C@H]1CN(C)C(=O)c2ccc(NS(=O)(=O)c3ccc(Oc4ccccc4)cc3)cc2OC[C@@H](C)NC[C@H]1C	2[16.7 µM]	0	.	4	.	.	.
Cc1cccc(C)c1Nc1nnc(SCc2nc3ccccc3s2)s1	.	.	8.6*	.	.	121*	43*
Oc1ccc(-c2csc(-c3ccccc3)n2)cc1O	.	-1	8.8*	0	.	41*	34*
COc1ccc(C(C)=O)cc1CC1(C)C(=O)Nc2ccc(-c3ccccc3OC)cc21 (centres undefined)	70*	-1	15*	-3	-8	10	9.2*
CNc1nc(Nc2ccc(Br)cc2)nc(N)c1[N+](=O)[O-]	7	.	9.1*	.	-20	91*	42*
CCN(C(=O)c1ccco1)c1nc(-c2ccc(OC)cc2)cs1	-64	-1	8.3*	-7	-134	110*	37*
C[C@H]1CN([C@@H](C)CO)C(=O)c2cc(NC(=O)CCC(F)(F)F)ccc2O[C@@H]1CN(C)S(=O)(=O)c1ccc(Cl)cc1	.	2	.	2	-5	.	.
COc1ccc(S(=O)(=O)N(C)C[C@H]2Oc3ccc(NS(=O)(=O)c4cn(C)cn4)cc3CC(=O)N([C@@H](C)CO)C[C@@H]2C)cc1	5[16.7 µM]	-2	.	-9	-3	.	.
COc1cccc2sc(N(C)c3ccccc3)nc12	-250	.	7.7*	.	-129	107*	31*
CC(C)NC(=O)Nc1ccc2c(c1)C(=O)N([C@H](C)CO)C[C@H](C)[C@@H](CN(C)Cc1ccc(Cl)c(Cl)c1)O2	-6[16.7 µM]	1	.	6	5	.	.
SMILES	HIV Env fusion	F508del corr	GAA850 FXN act	EWS-Fli block	PAX8 reporter	GAA30 FXN cntr	GAA850 confirm
S=C(Nc1ccc(Cl)cc1)c1nc2ccccc2[nH]1	59*	.	7.8*	.	-122	113*	33*
COc1ccc(S(=O)(=O)N(C)C[C@H]2Oc3ccc(NS(=O)(=O)c4ccccc4)cc3C(=O)N([C@H](C)CO)C[C@H]2C)cc1	-31[16.7 µM]	-1	.	6	-4	.	.
Cc1ccc(S(=O)(=O)N[C@@H]2CC[C@H](CC(=O)NCc3ccc(Cl)c(Cl)c3)O[C@@H]2CO)cc1	26[16.7 µM]	2	.	12	31	.	.
O=C(NC12CC3CC(CC(C3)C1)C2)c1cc([N+](=O)[O-])ccc1N1CCOCC1	41	-2	10*	15	-14	17	10*
CCCn1cnc2c(SCc3ccccc3)nc(N)nc21	-6	-2	6	-38	-98	.	.
CC(C)CCn1c(SCC(N)=O)nc2c1c(=O)n(C)c(=O)n2C	41	-1	11*	8	-9	18	9.7*
COc1ccc(Nc2cnn(-c3nc4ccccc4s3)c(=O)c2Cl)cc1	-16	.	20*	11	-7	31*	39*
O=C1C[C@@H]2C(=O)N(c3ccccc3)C(=O)[C@@H]2[C@@H]2CN(S(=O)(=O)c3ccccc3)[C@@H](c3ccccc3)[C@H]12	.	3	.	2	-10	.	.
CC(C)c1ccc2c(c1)C1(NN=C(c3ccccc3)S1)C(=O)N2 (centres undefined)	.	.	7.9*	.	.	-78	-22
COc1cc2sc3cc(NCCCN4CCOCC4)ccc3c(=O)c2cc1OC	1	5	9.8*	-46	-129	114*	37*
C=CCN(C(=O)c1oc2c(Cl)cc(C)cc2c1C)C1CCS(=O)(=O)C1 (centres undefined)	-61	-2	8.1*	-101	-96	102*	40*
N#C[C@H]1[C@H](c2ccc(C#CC3CCCC3)cc2)[C@@H](CO)N1C(=O)c1cccc(F)c1	.	1	.	9	.	.	.
N#Cc1ccccc1OCc1nnc(-c2ccccc2Br)o1	-82	2	8.8*	-154	-290	102*	41*
COc1ccc(/C(C)=N/Nc2ccc(C(=O)O)cc2)cc1OC	.	.	8.5*	.	.	93*	32*
N=c1sc2ccccc2n1-c1ccccc1	.	-1	1	5	.	.	.
CC(C)Cn1c(SC(C)C(=O)Nc2ccc3c(c2)OCCO3)nc2ccccc2c1=O (centres undefined)	21	.	-6	.	.	.	.
Cc1cc(NC(=O)CCCS(=O)(=O)c2nc(-c3cccs3)cc(C(F)(F)F)n2)no1	-5	.	9.6*	.	106*	-45	-1
NC(=O)c1c(NC(=O)c2ccccc2)sc2c1CCc1ccccc1-2	-92	.	7.7*	.	.	95*	35*
O=C(CSc1ncn[nH]1)Nc1c(F)cc(F)cc1Br	-2	.	14*	.	.	4	0
CO[C@@H]1CN(C)C(=O)c2cc(NS(C)(=O)=O)ccc2OC[C@@H](C)N(CCC(F)(F)F)C[C@@H]1C	.	2	.	-10	.	.	.
C[C@@H]1CN([C@@H](C)CO)S(=O)(=O)c2ccc(C#Cc3ccncc3)cc2O[C@H]1CN(C)C	21[16.7 µM]	2	.	6	.	.	.

Screening results (PubChem)
